Experimental data published in PubChem BioAssay (NCATS).
Inconclusive results are not listed. Where a call stands in place of a potency, no number is given. Calls of active or inactive are those of the source. Calls follow the shape of the dose curve; as a rule, active = well fitted inhibition curve with a large enough effect; inconclusive = small, poorly fitted or top-dose-only effect; inactive = flat fitted curve, though single readings scatter.

System: CP252
Experiment: qHTS profiling for inhibitors of Plasmodium falciparum proliferation (AID 504749); also: nearly all actives have a fitted effect of over 60% in size
Conditions: P. falciparum in erythrocytes, SYBR Green DNA, 72 h; series mostly up to 28.7 µM
How it was run: (§1)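 Three-day growth assay of blood-stage parasites in erythrocytes (0.3% parasitemia, 2.5% hematocrit) at 37 C, 5% CO2, quantified by SYBR Green DNA staining after overnight detergent lysis.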
Potency is read from the fitted curve at half-maximal effect.

SMILES | Potency
O=C1[C@H]2CCCC[C@H]2C(=O)N1CCCCN1CCN(c2nsc3ccccc23)CC1 | inactive
C[C@@H]1C[C@H]2[C@@H]3CCC4=CC(=O)C=C[C@]4(C)[C@@]3(F)[C@@H](O)C[C@]2(C)[C@H]1C(=O)CO | inactive
CC(=O)OCC(=O)[C@@]1(OC(C)=O)[C@@H](C)C[C@H]2[C@@H]3C[C@H](F)C4=CC(=O)C=C[C@]4(C)[C@@]3(F)[C@@H](O)C[C@@]21C | inactive
CCCCCCCCCCCCCCCC[N+](C)(C)CCN(Cc1ccc(OC)cc1)c1ncccn1 | inactive
CN(C(=O)CN(CCO)CC(=O)N(C)C(C)(C)Cc1ccccc1)C(C)(C)Cc1ccccc1 | inactive
CCN(CCCc1ccccc1)CCCc1ccccc1 | inactive
C=C(CC)C(=O)c1ccc(OCC(=O)O)c(Cl)c1Cl | 12.6 µM (active)
CCOc1ccc(Cc2nccc3cc(OCC)c(OCC)cc23)cc1OCC | inactive
CCCCN1CCCC1C(=O)Nc1c(C)cc(C)cc1C (stereo unspecified) | inactive
O=C(N/N=C/c1ccccc1O)c1ccncc1 | 8.91 µM (active)
Cc1cccc(C)c1NC(=O)CN1CCN(CCCC(c2ccc(F)cc2)c2ccc(F)cc2)CC1 | inactive
CN1CCN(C(c2ccccc2)c2ccccc2)CC1 | inactive
CCN1CCC[C@H]1CNC(=O)c1c(OC)ccc(Br)c1OC | inactive
Oc1ccc(Cl)c2cccnc12 | inactive
CCN1CCN(c2cc3c(cc2F)c(=O)c(C(=O)O)cn3C2CC2)CC1 | inactive
CC(Cc1cccc(C(F)(F)F)c1)NCCOC(=O)c1ccccc1 (stereo unspecified) | inactive
CC(=O)c1ccc2c(c1)N(CCCN1CCC(CCO)CC1)c1ccccc1S2 | inactive
CCN(CC)C(=O)/C(C#N)=C/c1cc(O)c(O)c([N+](=O)[O-])c1 | inactive

System: CP256
Experiment: as above
Conditions: P. falciparum in erythrocytes, SYBR Green DNA, 72 h; series mostly up to 28.7 µM
How it was run: as §1

SMILES | Potency
O=C1[C@H]2CCCC[C@H]2C(=O)N1CCCCN1CCN(c2nsc3ccccc23)CC1 | inactive
C[C@@H]1C[C@H]2[C@@H]3CCC4=CC(=O)C=C[C@]4(C)[C@@]3(F)[C@@H](O)C[C@]2(C)[C@H]1C(=O)CO | inactive
CC(=O)OCC(=O)[C@@]1(OC(C)=O)[C@@H](C)C[C@H]2[C@@H]3C[C@H](F)C4=CC(=O)C=C[C@]4(C)[C@@]3(F)[C@@H](O)C[C@@]21C | inactive
CCCCCCCCCCCCCCCC[N+](C)(C)CCN(Cc1ccc(OC)cc1)c1ncccn1 | inactive
CN(C(=O)CN(CCO)CC(=O)N(C)C(C)(C)Cc1ccccc1)C(C)(C)Cc1ccccc1 | inactive
CCN(CCCc1ccccc1)CCCc1ccccc1 | inactive
C=C(CC)C(=O)c1ccc(OCC(=O)O)c(Cl)c1Cl | 4.47 µM (active)
Clc1ccc2c(c1)CCc1cccnc1C2=C1CCNCC1 | inactive
CCCCN1CCCC1C(=O)Nc1c(C)cc(C)cc1C (stereo unspecified) | inactive
O=C(N/N=C/c1ccccc1O)c1ccncc1 | 11.2 µM (active)
Cc1cccc(C)c1NC(=O)CN1CCN(CCCC(c2ccc(F)cc2)c2ccc(F)cc2)CC1 | inactive
CN1CCN(C(c2ccccc2)c2ccccc2)CC1 | inactive
CCN1CCC[C@H]1CNC(=O)c1c(OC)ccc(Br)c1OC | inactive
Oc1ccc(Cl)c2cccnc12 | inactive
CCN(CC)CCNC(=O)COc1ccc(Cl)cc1 | inactive
CCN1CCN(c2cc3c(cc2F)c(=O)c(C(=O)O)cn3C2CC2)CC1 | inactive
CC(Cc1cccc(C(F)(F)F)c1)NCCOC(=O)c1ccccc1 (stereo unspecified) | inactive
CC(=O)c1ccc2c(c1)N(CCCN1CCC(CCO)CC1)c1ccccc1S2 | inactive
O=C(CCCN1CCC(O)(c2ccc(Br)cc2)CC1)c1ccc(F)cc1 | inactive
CC(C)N=C(N)/N=C(\N)Nc1ccc(Cl)cc1 | 0.708 µM (active)
O=C(Nc1ccc(Oc2ccc(Cl)cc2)c(Cl)c1)c1cc(I)cc(I)c1O | inactive
CCN(CC)C(=O)/C(C#N)=C/c1cc(O)c(O)c([N+](=O)[O-])c1 | inactive

System: CP260
Experiment: as above
Conditions: P. falciparum in erythrocytes, SYBR Green DNA, 72 h; series mostly up to 28.7 µM
How it was run: as §1

SMILES | Potency
O=C1[C@H]2CCCC[C@H]2C(=O)N1CCCCN1CCN(c2nsc3ccccc23)CC1 | inactive
C[C@@H]1C[C@H]2[C@@H]3CCC4=CC(=O)C=C[C@]4(C)[C@@]3(F)[C@@H](O)C[C@]2(C)[C@H]1C(=O)CO | inactive
CC(=O)OCC(=O)[C@@]1(OC(C)=O)[C@@H](C)C[C@H]2[C@@H]3C[C@H](F)C4=CC(=O)C=C[C@]4(C)[C@@]3(F)[C@@H](O)C[C@@]21C | inactive
O=c1c(-c2ccccc2)c1-c1ccccc1 | 8.91 µM (active)
CN(C(=O)CN(CCO)CC(=O)N(C)C(C)(C)Cc1ccccc1)C(C)(C)Cc1ccccc1 | inactive
CCN(CCCc1ccccc1)CCCc1ccccc1 | inactive
C=C(CC)C(=O)c1ccc(OCC(=O)O)c(Cl)c1Cl | 8.91 µM (active)
CCOc1ccc(Cc2nccc3cc(OCC)c(OCC)cc23)cc1OCC | inactive
CC(=O)N/N=C/c1ccc([N+](=O)[O-])o1 | 7.94 µM (active)
CCCCN1CCCC1C(=O)Nc1c(C)cc(C)cc1C (stereo unspecified) | inactive
O=C(N/N=C/c1ccccc1O)c1ccncc1 | 5.01 µM (active)
Cc1cccc(C)c1NC(=O)CN1CCN(CCCC(c2ccc(F)cc2)c2ccc(F)cc2)CC1 | inactive
CCCCCCCCCCOCC(O)CN (stereo unspecified) | inactive
CN1CCN(C(c2ccccc2)c2ccccc2)CC1 | inactive
CCN1CCC[C@H]1CNC(=O)c1c(OC)ccc(Br)c1OC | inactive
CC(Cc1cccc(C(F)(F)F)c1)NCCOC(=O)c1ccccc1 (stereo unspecified) | inactive
CN(C)CC/C=C1\c2ccccc2Sc2ccc(Cl)cc21 | 8.91 µM (active)
O=C(CCCN1CCC(O)(c2ccc(Br)cc2)CC1)c1ccc(F)cc1 | 3.55 µM (active)
NC(CS)C(=O)O (stereo unspecified) | 8.91 µM (active)
CO/N=C1\CN(c2nc3c(cc2F)c(=O)c(C(=O)O)cn3C2CC2)CC1CN (stereo unspecified) | 7.94 µM (active)
CCN(CC)C(=O)/C(C#N)=C/c1cc(O)c(O)c([N+](=O)[O-])c1 | inactive
